These results are taken from PubChem BioAssay (NCATS).

The structures appear in SMILES notation. Inconclusive results are not listed. Unmarked numbers belong to inactive results. The source made the active and inactive calls. Unless noted, the call rests on the fitted dose curve; in most records, active means well fitted curve in the direction sought with a large enough effect; inconclusive means small, poorly fitted or top-dose-only effect, or another doubt; inactive means no such curve, though single readings can be large; an effect the other way counts as inactive or inconclusive.

Experiment [1] is described as follows: qHTS for differential inhibitors of proliferation of Plasmodium falciparum line 7G8 (AID 1815).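 Further: parasite growth measured after three days of incubation.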 Further: potency means the concentration at half of the fitted maximal effect.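 On activity change, negative = inhibition: plate controls were vehicle wells for no effect and reference inhibitor wells for full effect.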
Experiment [2] can be described thus: qHTS for differential inhibitors of proliferation of Plasmodium falciparum line 3D7 (AID 1876). Further: potency means the concentration at half of the fitted maximal effect.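 On activity, negative = inhibition: parasite growth measured after three days of culture; 0% = vehicle wells and -100% = reference inhibitor wells.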 On the technique in general: qHTS replaces the single test concentration by a dilution series.
The nature of experiment [3]: qHTS for differential inhibitors of proliferation of Plasmodium falciparum line W2 (AID 1883).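 Further: parasites grown with compound for 72 h before lysis and staining.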 Further: potency means the concentration at half of the fitted maximal effect.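 On activity change, negative = inhibition: 0% = vehicle wells and -100% = control inhibitor wells.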 As to conditions: Potency: Plasmodium falciparum W2 proliferation inhibition.
The nature of experiment [4]: qHTS for differential inhibitors of proliferation of Plasmodium falciparum line HB3 (AID 1886).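 Further: parasites grown with compound for 72 h before SYBR Green readout.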 Further: potency means the concentration at half of the fitted maximal effect.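 On activity change, negative = inhibition: plate controls were vehicle for no effect and reference inhibitor for full effect.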 Particulars: Potency: Plasmodium falciparum HB3 proliferation inhibition.
Experiment [5] concerns the target RecQ-like DNA helicase BLM (Homo sapiens) (UniProt P54132). As to the kind of experiment: qHTS Validation Assay for Inhibitors of Bloom's syndrome helicase (BLM) (AID 2364).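 Further: plate controls were DMSO vehicle for no effect and enzyme-free control for full effect.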 The essentials: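 50 nM BLM preincubated 15 min at room temperature with compound in pH 8.0 Tris buffer containing 2.5 ug/ml poly(dI-dC); started with 200 nM TAMRA/BHQ-2 forked duplex and 2 mM ATP (final). Unwinding read as TAMRA fluorescence increase, two reads 2 h apart.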

Experiment [6] is described as follows: Validation screen for small molecules that induce DNA re-replication in MCF 10A normal breast cells (AID 463097). Further: 0% is about no effect; nearly all actives have a fitted effect of over 60% in size. The essentials: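 Image-based qHTS: normal breast cells are incubated with compound for 48 hr, stained with Hoechst, and scanned for total nuclear fluorescence. Compounds raising the fraction of nuclei with elevated DNA content count as re-replication inducers.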

Experiment [7] deals with Voltage-gated inwardly rectifying potassium channel KCNH2 (Homo sapiens) (UniProt Q12809). As to the kind of experiment: qHTS Assay for Small Molecule Inhibitors of the Human hERG Channel Activity (AID 588834).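 Further: lower thallium flux fluorescence means stronger hERG block; nearly all actives have a fitted effect of over 50% in size.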 Further: potency means the concentration at half of the fitted maximal effect. On activity change, negative = inhibition: top concentration of the series differs between compounds; on the % scale 0 is the no-effect control and ±100 the full control effect. The essentials: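 Step 1: BacMam hERG transduction of U2OS, 4 hrs RT. Step 2: overnight 37 °C, plate 2000 cells/well, 4 hr. Step 3: FluxOR load, compound 10 min, stimulate, read fluorescence.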

Experiment [8] concerns the target Endonuclease 4 (Escherichia coli (strain K12)) (UniProt P0A6C1). The experiment can be described thus: Counterscreen for APE1 Inhibitors: qHTS Validation Assay for Inhibitors of Endonuclease IV (AID 1708). Further: on the % scale 0 is the no-effect control and ±100 the full control effect. The essentials: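 Conditions: 2 nM enzyme, 50 nM TAMRA/BHQ-2 substrate, pH 7.5 Tris buffer with 2 mM MgCl2, RT. Compound preincubation 15 min; readout three fluorescence reads 60 s apart, third-minus-first.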
(In general: The purpose of a counterscreen is to sort out artefacts and off-target activity.)

The nature of experiment [9]: qHTS for differential inhibitors of proliferation of Plasmodium falciparum line GB4 (AID 1816).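 Further: parasite growth measured after 72 h incubation.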 Further: potency means the concentration at half of the fitted maximal effect.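 On activity change, negative = inhibition: 0% = vehicle DMSO and -100% = reference inhibitor.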 Particulars: Potency: Plasmodium falciparum GB4 proliferation inhibition.
Experiment [10] can be described thus: qHTS for differential inhibitors of proliferation of Plasmodium falciparum line D10 (AID 1877).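 Further: parasites grown with compound for 72 h before DNA staining.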 Further: potency means the concentration at half of the fitted maximal effect.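 On activity change, negative = inhibition: plate controls were vehicle wells for no effect and reference inhibitor wells for full effect.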
The nature of experiment [11]: qHTS Assay for Modulators of Human Peripheral Myelin Protein 22 (PMP22) Expression/Activity (AID 1967; active means well fitted curve in the direction sought with a large enough effect in the signal ratio; the % refers to the signal ratio;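 further: 0% = untreated cells and 100% end not stated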). A digest of the protocol:
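Luminescence ratio of Pmp22 promoter-driven green luciferase to EF-alpha-driven red luciferase, in engineered mouse MSC80 Schwann cells, served as read-out. Compounds were incubated 24h; untreated cells defined 0% Activity; curves were classified by r2, magnitude and activity.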

Experiment [12] in a line: qHTS for differential inhibitors of proliferation of Plasmodium falciparum line Dd2 (AID 1882). Further: nearly all actives have a fitted effect of over 65% in size. Further: potency means the concentration at half of the fitted maximal effect.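 On activity change, negative = inhibition: plate controls were DMSO vehicle for no effect and 0.29 µM artemisinin for full effect.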 As to conditions: Potency: Plasmodium falciparum Dd2 proliferation inhibition. The essentials:
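SYBR Green DNA fluorescence (ex 485, em 535 nm) after overnight lysis quantifies parasite growth; compound exposure lasted 72 h at 37 C on infected red cells at 2.5% hematocrit, 0.3% parasitemia (final). Artemisinin 0.29 uM and vehicle wells define normalization.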

Experiment [13] concerns the target ATP-dependent 6-phosphofructokinase (Trypanosoma brucei brucei) (UniProt O15648). The experiment can be described thus: qHTS Assay to Find Inhibitors of T. brucei phosphofructokinase: hit validation (AID 492961). Further: on the % scale 0 is the no-effect control and ±100 the full control effect. The essentials:
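Luminescence from ADP-Glo reports ADP generated as T. brucei PFK (1.25 nM) phosphorylates 0.5 mM fructose-6-phosphate using 0.1 mM ATP. Reactions ran 45 min at room temperature, pH 8.0.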

The nature of experiment [14]: qHTS profiling for inhibitors of Plasmodium falciparum proliferation (AID 504749). Further: potency means the concentration at half of the fitted maximal effect.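 On activity, negative = inhibition: 0% = DMSO vehicle and full inhibition = artemisinin control.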 On all read-outs here: nearly all actives have a fitted effect of over 60% in size. Particulars: P. falciparum in erythrocytes, SYBR Green DNA, 72 h; for activity, negative = inhibition: at 28.7 µM (top of the series). A digest of the protocol:
(§1)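 Each compound contacts P. falciparum-infected red blood cells for 72 h at 37 C; lysis buffer (Tris, EDTA, saponin, Triton X, SYBR Green I) is added and fluorescence measured next morning; values normalized to controls.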

The test system of the next experiment is 7G8. The experiment is described as above. Particulars: P. falciparum in erythrocytes, SYBR Green DNA, 72 h; series mostly up to 28.7 µM. A digest of the protocol: as §1
The next experiment relates to CP215. Described as above. As to conditions: P. falciparum in erythrocytes, SYBR Green DNA, 72 h; series mostly up to 28.7 µM. The essentials:
as §1

The test system of a further experiment is CP305. The experiment is described as above. As to conditions: P. falciparum in erythrocytes, SYBR Green DNA, 72 h; series mostly up to 28.7 µM. The essentials:
as §1

The next experiment concerns Dd2. Described as above. Particulars: P. falciparum in erythrocytes, SYBR Green DNA, 72 h; series mostly up to 28.7 µM. A digest of the protocol: as §1
Another experiment has as its system PC15. The description is as above. Particulars: P. falciparum in erythrocytes, SYBR Green DNA, 72 h; series mostly up to 28.7 µM. A digest of the protocol: as §1
Experiment [15] in a line: AP1 Signaling Pathway (AID 357; active means well fitted curve in either direction with a large enough effect, not every such curve was filed as active;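 further: ME-180 reporter cells stimulated with EGF at its EC50 level; on the % scale 0 is the no-effect control and ±100 the full control effect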). As to conditions: ME-180 (cervical carcinoma) AP-1-bla reporter, EGF-induced, beta-lactamase ratio, 5 h; at 7.69 µM (top of the series) unless noted. A digest of the protocol:
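Beta-lactamase reporter under AP-1 response element, ME-180 background. Stimulus: EC50 EGF. Compound exposure 5 h, 37 °C. Detection: CCF4, 2.5 h RT, 460/530 nm. Values: AC50 from titration.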

Voltage-gated inwardly rectifying potassium channel KCNH2 (Homo sapiens), sequence (Q12809 whole entry, looked up): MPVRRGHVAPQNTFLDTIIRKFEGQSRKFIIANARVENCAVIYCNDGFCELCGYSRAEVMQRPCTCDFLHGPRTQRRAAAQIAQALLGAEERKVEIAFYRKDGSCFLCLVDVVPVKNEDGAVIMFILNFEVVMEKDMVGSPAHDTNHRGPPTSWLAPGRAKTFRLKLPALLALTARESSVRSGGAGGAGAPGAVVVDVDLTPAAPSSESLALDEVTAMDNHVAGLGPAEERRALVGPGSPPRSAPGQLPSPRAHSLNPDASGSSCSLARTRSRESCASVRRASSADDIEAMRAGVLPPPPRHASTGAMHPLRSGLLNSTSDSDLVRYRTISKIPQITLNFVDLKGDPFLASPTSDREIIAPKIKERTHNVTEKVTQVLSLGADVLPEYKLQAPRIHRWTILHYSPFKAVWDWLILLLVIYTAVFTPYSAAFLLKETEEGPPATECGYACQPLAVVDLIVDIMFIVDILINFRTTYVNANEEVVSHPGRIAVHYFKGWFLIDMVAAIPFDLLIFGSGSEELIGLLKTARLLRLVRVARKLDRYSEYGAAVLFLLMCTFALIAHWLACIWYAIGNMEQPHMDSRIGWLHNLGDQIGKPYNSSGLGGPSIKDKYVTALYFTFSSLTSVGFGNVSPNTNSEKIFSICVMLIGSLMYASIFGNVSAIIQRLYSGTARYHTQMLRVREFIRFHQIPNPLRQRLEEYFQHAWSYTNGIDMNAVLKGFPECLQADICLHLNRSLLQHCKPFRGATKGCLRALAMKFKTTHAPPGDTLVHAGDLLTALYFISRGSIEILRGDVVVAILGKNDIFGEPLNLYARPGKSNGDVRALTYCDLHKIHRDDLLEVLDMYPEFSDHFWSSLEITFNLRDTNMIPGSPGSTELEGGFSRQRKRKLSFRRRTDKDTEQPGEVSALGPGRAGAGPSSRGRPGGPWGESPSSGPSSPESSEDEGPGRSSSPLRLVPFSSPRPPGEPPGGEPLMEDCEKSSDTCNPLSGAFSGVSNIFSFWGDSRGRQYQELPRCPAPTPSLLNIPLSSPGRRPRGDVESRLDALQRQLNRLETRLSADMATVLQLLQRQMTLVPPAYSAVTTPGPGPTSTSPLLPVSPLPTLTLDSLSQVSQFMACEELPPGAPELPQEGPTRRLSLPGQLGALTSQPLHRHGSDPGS
RecQ-like DNA helicase BLM (Homo sapiens), sequence (P54132 whole entry, looked up): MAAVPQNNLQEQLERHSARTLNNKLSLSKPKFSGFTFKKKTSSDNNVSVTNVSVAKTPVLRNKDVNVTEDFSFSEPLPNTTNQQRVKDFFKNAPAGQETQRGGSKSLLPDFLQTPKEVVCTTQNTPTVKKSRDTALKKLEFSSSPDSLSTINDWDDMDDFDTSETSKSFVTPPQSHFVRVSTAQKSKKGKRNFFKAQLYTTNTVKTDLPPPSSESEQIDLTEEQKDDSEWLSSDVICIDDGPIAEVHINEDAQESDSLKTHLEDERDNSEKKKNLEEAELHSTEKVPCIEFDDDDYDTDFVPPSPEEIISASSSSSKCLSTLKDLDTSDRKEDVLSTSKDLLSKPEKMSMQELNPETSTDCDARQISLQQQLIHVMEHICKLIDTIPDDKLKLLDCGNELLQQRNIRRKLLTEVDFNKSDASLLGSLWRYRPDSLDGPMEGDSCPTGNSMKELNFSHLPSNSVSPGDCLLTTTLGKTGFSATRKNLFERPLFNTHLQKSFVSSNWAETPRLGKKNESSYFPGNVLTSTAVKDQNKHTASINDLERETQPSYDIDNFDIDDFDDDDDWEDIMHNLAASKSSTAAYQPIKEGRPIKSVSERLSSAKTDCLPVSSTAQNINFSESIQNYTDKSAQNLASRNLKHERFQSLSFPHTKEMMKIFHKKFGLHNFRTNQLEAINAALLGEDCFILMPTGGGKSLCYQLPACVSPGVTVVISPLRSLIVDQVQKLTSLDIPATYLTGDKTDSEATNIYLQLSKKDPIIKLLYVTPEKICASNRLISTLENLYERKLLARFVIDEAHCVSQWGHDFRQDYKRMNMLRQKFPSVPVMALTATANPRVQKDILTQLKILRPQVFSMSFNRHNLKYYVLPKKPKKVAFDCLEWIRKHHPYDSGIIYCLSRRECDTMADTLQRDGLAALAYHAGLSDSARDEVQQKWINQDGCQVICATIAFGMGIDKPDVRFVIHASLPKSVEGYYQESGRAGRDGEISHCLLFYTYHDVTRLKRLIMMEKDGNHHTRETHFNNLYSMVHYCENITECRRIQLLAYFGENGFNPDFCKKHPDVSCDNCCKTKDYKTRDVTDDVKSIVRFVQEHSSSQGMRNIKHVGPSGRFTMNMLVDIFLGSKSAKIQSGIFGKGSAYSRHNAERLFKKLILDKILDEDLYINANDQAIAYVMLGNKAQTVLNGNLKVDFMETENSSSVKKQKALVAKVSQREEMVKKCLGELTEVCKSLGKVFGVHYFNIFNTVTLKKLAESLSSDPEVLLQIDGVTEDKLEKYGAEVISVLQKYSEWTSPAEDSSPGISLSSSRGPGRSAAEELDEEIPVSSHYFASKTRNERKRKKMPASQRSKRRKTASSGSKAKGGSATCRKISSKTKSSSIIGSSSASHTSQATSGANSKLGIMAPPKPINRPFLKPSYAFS
ATP-dependent 6-phosphofructokinase (Trypanosoma brucei brucei), sequence (O15648 whole entry, looked up): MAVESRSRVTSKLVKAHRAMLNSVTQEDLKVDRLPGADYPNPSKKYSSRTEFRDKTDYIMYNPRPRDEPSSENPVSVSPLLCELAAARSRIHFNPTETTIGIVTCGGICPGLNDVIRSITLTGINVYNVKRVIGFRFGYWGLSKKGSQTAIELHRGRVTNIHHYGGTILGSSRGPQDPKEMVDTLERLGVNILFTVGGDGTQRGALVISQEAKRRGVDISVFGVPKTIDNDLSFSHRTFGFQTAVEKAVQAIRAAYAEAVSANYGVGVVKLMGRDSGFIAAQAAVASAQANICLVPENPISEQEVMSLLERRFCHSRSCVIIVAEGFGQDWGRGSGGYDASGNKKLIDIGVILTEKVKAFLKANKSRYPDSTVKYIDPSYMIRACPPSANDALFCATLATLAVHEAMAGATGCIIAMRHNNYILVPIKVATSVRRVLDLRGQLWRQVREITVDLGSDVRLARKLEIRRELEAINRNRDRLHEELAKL

In the case of `CCCCC#Cc1nc(N)c2ncn([C@@H]3O[C@H](C(=O)NCC)[C@@H](O)[C@H]3O)c2n1`, the Potency in [1] was 7.94 µM (active); in experiment [2], 8.91 µM (active); in experiment [3], 11.2 µM (active); in [4], 11.2 µM (active). In addition, the Potency entry in experiment [5] and in experiment [7] was “inactive” throughout. Further, in experiment [6], the call was inactive.

Turning to `O=[N+]([O-])c1ccc(CSc2ncnc3c2ncn3[C@@H]2O[C@H](CO)[C@H](O)[C@H]2O)cc1`, the call in experiment [8], in experiment [11] and in experiment [6] was inactive. Further, the Potency result in experiment [9] and in [10] was “inactive” each time.

With `OC[C@H]1O[C@@H](n2cnc3c(N[C@H]4CC5CCC4C5)ncnc32)[C@H](O)[C@@H]1O` (stereo partly specified), the outcome in experiment [8] and in [6] was inactive. Besides, the Potency entry in [1], in experiment [9], in experiment [2], in experiment [10], in [12] and in experiment [4] was “inactive” in each case. Besides, the Potency entry in experiment [7] was “inactive”.

For `C[C@H](Cc1ccccc1)Nc1ncnc2c1ncn2[C@@H]1O[C@H](CO)[C@H](O)[C@H]1O`, the call in experiment [8] and in experiment [6] was inactive. Further, the Potency entry in experiment [1], in experiment [9], in experiment [2], in experiment [10], in [12] and in experiment [4] was “inactive” throughout. The Potency entry in experiment [5] and in [7] was “inactive” in each case.

Take `Nc1ncnc2c1ncn2[C@@H]1O[C@H](CO)[C@H](O)[C@H]1O`: the call in experiment [8], in experiment [11] and in experiment [6] was inactive. For the same molecule, the Potency result in experiment [1], in experiment [9], in experiment [2], in experiment [10], in experiment [12] and in experiment [4] was “inactive” each time. Moreover, the Potency entry in [5] was “inactive”.

Take `CSc1nc(N)c2ncn([C@@H]3O[C@H](COP(=O)(O)OP(=O)(O)O)[C@H](O)[C@H]3O)c2n1`: the Potency entry in [1], in experiment [9], in experiment [2], in experiment [10], in experiment [12] and in [3] was “inactive” throughout. Moreover, the Potency entry in experiment [4] and in experiment [7] was “inactive” in each case. The molecule was called inactive in experiment [11] and in experiment [6].

With `CN(C)C1C(=O)C(C(N)=O)=C(O)[C@@]2(O)C(=O)C3=C(O)c4c(O)ccc(Cl)c4[C@@H](O)C3C[C@@H]12` (stereo partly specified), the Potency in experiment [2] was 0.794 µM (active); in [3], 0.891 µM (active). Also, in experiment [11], the outcome was inactive. Besides, the Potency result in experiment [7] is “inactive”.

Turning to `CC(O)[C@@H](O)[C@H]1CNc2nc(N)[nH]c(=O)c2N1` (stereo partly specified), the Potency result in experiment [1], in [9], in experiment [2], in experiment [10], in [12] and in experiment [3] was “inactive” each time. Further, the Potency entry in [4] is “inactive”. Further, the molecule was classed as inactive in [6].

On to `CN1CCc2cc(Cl)c(O)cc2C(c2ccccc2)C1` (stereo unspecified), for which the Potency in experiment [1] was 7.94 µM (active); in [9], 11.2 µM (active); in experiment [2], 11.2 µM (active); in experiment [10], 12.6 µM (active); in experiment [12], 8.91 µM (active); in experiment [3], 4.47 µM (active). Besides, the values for the Potency in [4] and in experiment [7] were 12.6 µM (active) and 10 µM (active), respectively. Besides, the call in experiment [11] and in [6] was inactive. Besides, the Potency result in [5] is “inactive”.

In the case of `COc1ccc(CCNC[C@@H](O)c2ccc(O)cc2)cc1OC`, the call in experiment [8], in experiment [11], in experiment [6] and in experiment [13] was inactive. Besides, the Potency entry in experiment [1], in [9], in [2], in experiment [10], in experiment [12] and in experiment [4] was “inactive” throughout. The Potency result (in [5]; in the experiment on 7G8; in the experiment with CP215; with CP305; in the experiment with Dd2; in the experiment with PC15) was “inactive” in each case. Moreover, the figures for the activity, negative = inhibition in [14] (parasite line A) and in [14] (parasite line B) were 10.4% and 8.86%, respectively.

As to `Nc1nc2c(nc(Br)n2C2O[C@H]3COP(=O)(O)O[C@@H]3C2O)c(=O)[nH]1` (stereo partly specified), the result in experiment [8] and in experiment [6] was inactive. The figures for the Potency in experiment [2], in [12] and in [3] were 10 µM (active), 7.94 µM (active) and 6.31 µM (active), respectively.

Turning to `N=C1Sc2ccccc2C2=NCCCN12`, in experiment [15], the activity change, negative = inhibition was 18% [at 38 µM]. Further, the result in experiment [8] and in experiment [6] was inactive. For the same molecule, the Potency entry in [2], in experiment [10], in [12], in experiment [5] and in experiment [7] was “inactive” in each case.

With `CN1C[C@H](C(=O)N[C@]2(C)O[C@@]3(O)C4CCCN4C(=O)[C@H](Cc4ccccc4)N3C2=O)C[C@@H]2c3cccc4[nH]cc(c34)C[C@H]21` (stereo partly specified), the Potency was 11.2 µM (active) in [7]; 8.91 µM (active) in [14] (parasite line A); 4.47 µM (active) in experiment [14] (parasite line B); 0.158 µM (active) in the experiment on 7G8; 2.82 µM (active) in the experiment on Dd2; 1.12 µM (active) in the experiment on PC15.
